# The list is a sample of the results.
# aSyn UTR act – Activators via SNCA 5'UTR binding, MLPCN. alpha-synuclein 5'UTR reporter, activators screen. 300,000 tested, 7.1% active. AID 1814. activity score, % (tested at 7.5 µM), hits read low; in the data active means activity score below about -60%
# Numbers without * were called inactive.
SMILES,aSyn UTR act
Clc1ccc(-c2nnc(-c3ccccc3)o2)cn1,-153*
Oc1ccc(Nc2nc(-c3ccc(O)cc3)cs2)cc1,-219*
COc1ccc(C)cc1NS(=O)(=O)c1ccc(NC(=O)CN(c2cc([N+](=O)[O-])ccc2C)S(C)(=O)=O)cc1,114
CCOC(=O)c1cc2ccc3ccccc3c2s1,-169*
O=C(Nc1nnc(S(=O)(=O)N2CCCCCC2)s1)c1ccccc1,-65*
CN1CCN(/C=N/c2sc3c(c2C#N)CCCCC3)CC1,-147*
O=C(Nc1nc(-c2ccccn2)cs1)c1cccc(-n2cnnn2)c1,83
CCOc1ncccc1C(=O)OCc1ccc(C(=O)OC)cc1,-126*
Cn1c(SCc2ccc(F)cc2)nnc1-c1cccs1,-108*
O=C(Nc1ccc(N2CCCCC2)cc1)c1ccc([N+](=O)[O-])o1,-214*
NC(=O)c1ccccc1NC(=O)COc1ccc(Cl)cc1,-101*
CC(C)Oc1ccc(/C=N/NC(N)=S)cc1,-116*
O=C/C(=C\Nc1ccccn1)c1nc2ccccc2o1,-107*
CC(C)(C)NC(=O)NCCc1ccccc1,-95*
O=C(NCC1CCCN(C(=O)c2cscn2)C1)c1ccccc1Cl (stereo not drawn),-78*
CCOC(=O)c1csc(Nc2nc3ccc(F)cc3s2)n1,-82*
CCOc1ccc(-c2csc(NNC3=NCCCCC3)n2)cc1,-88*
C=CCOc1c(Br)cc(/C=N/Nc2ccc(C(=O)O)cc2)cc1OCC,-123*
Cc1ccc(Nc2nc(CSc3nnc(-c4ccccc4)n3C)cs2)cc1,-68*
Cc1cccc(Nc2nc(-c3ccc(O)c(O)c3)cs2)n1,-224*
COc1cccc(NC(=O)C(=O)NCC2CCCN2S(=O)(=O)c2ccccc2)c1 (stereo not drawn),-216*
FC(F)(F)c1ccc(NCc2ccccn2)nc1,-167*
CCOC(=O)c1cn2ccc(C)cc2n1,-107*
COc1cccc(/C=C2\SC(N3CCCC(C)C3)=NC2=O)c1OC (stereo not drawn),-100*
COC1=C(Nc2ccc(O)cc2)C(=O)c2ccccc2C1=O,-110*
SMILES,aSyn UTR act
CCC(C)Nc1nc(-c2ccccn2)nc2ccccc12 (stereo not drawn),69
C=C1[C@@H](C)C2[C@H](Cc3ccccc3)NC(=O)[C@]23OC(=O)CC[C@H](O)CCC[C@H](C)C/C=C/[C@H]3[C@@H]1O (stereo partly drawn),80
O=C(Cn1cnc2ccccc2c1=O)c1ccc2c(c1)OCCO2,-130*
Cc1[nH]n(-c2ccccc2)c(=O)c1/C=N/Nc1nncc(-c2ccccc2)n1,91
Cc1cnc(Nc2nc3ccccc3o2)nc1C(=O)Nc1cccc(C(F)(F)F)c1,-67*
COc1cccc(C(=O)/C=C/c2ccc(OCC#N)c(OC)c2)c1,-121*
COc1ccc(OC)c(-c2cc(C(=O)Nc3cccc(Cl)c3)no2)c1,-68*
COc1ccccc1CCc1nnc(CCC(=O)N(C)Cc2cccc3cnccc23)o1,-131*
CC1CCC(NC(=O)Cn2c(=O)[nH]c3ccsc3c2=O)CC1 (stereo not drawn),-130*
O=C(/C=C/c1c(F)cccc1Cl)Nc1ccncc1,-328*
C=CCn1cccc(C(=O)Nc2ccc(C)c(Cl)c2)c1=O,-140*
Nc1c(C(=O)Nc2cccc(F)c2)nnn1-c1cccc(C(F)(F)F)c1,-155*
CC(=O)Nc1ccc(-c2csc(N/N=C(/C)c3ccccc3)n2)cc1,-102*
O=C(CSc1ncn[nH]1)Nc1ccc2c(c1)OCCO2,-62*
Cc1cc(NC(=O)c2cccc(Oc3ccccc3)c2)n[nH]1,-109*
O=C(Cn1cnc2c(oc3nc4c(cc32)CCCC4)c1=O)Nc1cccc(Cl)c1,66
O=C(N/N=C(\c1ccccc1)c1cccnc1)c1cccc(F)c1,80
Cc1cc(C)n(-c2ccc(C(=O)OCc3ccccc3)cc2)n1,-68*
CN(C)/C=C(\C#N)C(=O)Nc1ccc(F)cc1,-96*
Cc1cccc(-c2nnc(NC(=O)c3cccs3)s2)c1,-113*
O=C(NC1CCCC1)c1cc2c(ccc3ccccc32)o1,-202*
O=C(NC(=S)Nc1ccccc1Cl)c1ccco1,-112*
CC(Oc1ccc(Cl)cc1Cl)c1nc(-c2ccc(NC(=O)c3cccnc3)cc2)no1 (stereo not drawn),92
COC(=O)/C=C/c1ccccc1S(=O)(=O)N(Cc1ccccc1)Cc1ccco1,89
Cc1cccc(/C(N)=N/OC(=O)c2ccoc2C)c1,-116*
SMILES,aSyn UTR act
N#CC(=C1CCCC1)c1nc(-c2ccccc2O)cs1,-209*
CCc1cc(C(=O)NNC(=S)Nc2ccccc2C)cs1,-147*
Cc1ccsc1C(=O)N/N=C/C=C/c1ccccc1[N+](=O)[O-],-138*
O=C(/C=C/c1ccccc1)NC(=S)Nc1ccccc1O,-242*
COc1ccc(C(=O)NCCC2=CCCCC2)cc1OC,-81*
c1ccc2c(c1)Cc1cc3ccccc3nc1-2,-102*
CN(C)c1ncc(C2=C(Cl)C(=O)C(N3CCCC3)=C(Cl)C2=O)s1,-70*
O=C(Nc1nnc(-c2ccc(F)cc2)s1)c1ccco1,-121*
CC(C)COc1ccc(-c2nnn(CC(=O)N3CCCC3)n2)cc1,-89*
Cc1csc(N/N=C/c2ccc([N+](=O)[O-])cc2)n1,-148*
Clc1ccc(SCc2cn3ccsc3n2)cc1,-236*
C=CCN1CCN(C(=O)CSc2ccccc2)CC1,-103*
C/C(=N/NC(=O)c1ccc(Br)o1)c1cccs1,-73*
COc1ccc2nc(NC(=O)Nc3cccc4ccccc34)sc2c1,-103*
COC(=O)c1ccc2c(c1)C(C)(C)C(/C=C/c1ccccc1O)=[N+]2C,118
Cc1sc2ncnc(N/N=C/c3ccc(O)cc3)c2c1C,-64*
CCOC(=O)c1cc2c(s1)-c1ccccc1CC2,-97*
COc1cccc(OCc2cc(C(=O)NC(C)c3cnn(C)c3C)no2)c1 (stereo not drawn),-77*
O=C(CCCOc1ccc(Cl)cc1Cl)Nc1ccccc1C(=O)O,-83*
CCN(CC)S(=O)(=O)c1cc(NC(=O)Cn2ncc(Cl)c(Cl)c2=O)ccc1C,-99*
CCC1CCCCN1c1nc(-c2cccc(OC)c2O)nc2ccccc12 (stereo not drawn),-98*
Cc1ccc(-c2cc(C(=O)Nc3cc(C)ccc3O)no2)cc1,-183*
COc1cc(-c2noc(C)c2C#Cc2ccc(N)cc2)cc(OC)c1OC,88
CC(C)COc1ncnc2c1sc1nc3c(cc12)COC(C)(C)C3,-117*
Cc1onc(-c2ccccc2)c1C(=O)O/N=C(\N)c1ccc([N+](=O)[O-])o1,-136*
SMILES,aSyn UTR act
CCN(C(=O)COC(=O)c1cc(-c2ccc3cc(OC)ccc3c2)nc2ccccc12)C1CCS(=O)(=O)C1 (stereo not drawn),67
FC(F)(F)c1nc2ccccc2n2c(-c3ccc(Cl)cc3)nnc12,108
CC(C)Oc1ccc(C(=O)Nc2ncn[nH]2)cc1,-65*
CCCCOc1ccc(N(CC(=O)NCc2ccccc2)C(=O)c2csnn2)cc1,-69*
CCOC(=O)c1nc(N/N=C/c2ccccc2)sc1Br,-82*
COc1ccc(C(=O)Nc2sc3c(c2C(=O)O)CC(C)(C)OC3)cc1,63
Cc1ccccc1-c1noc(C2CCCCC2)n1,-71*
CCN1C(=O)c2cccc3c(NC(=O)c4ccc5c(c4)OCCO5)ccc1c23,-79*
O=C(CSc1nnc(NC(=O)c2ccccc2F)s1)NCC1CCCO1 (stereo not drawn),-72*
c1csc(-c2nc3c4ccccc4c4ccccc4c3[nH]2)c1,-73*
COC(=O)c1ccc(/C=C(\C#N)c2ccccn2)cc1,-132*
COc1cc(/C=C2/C(=N)N3C=CSC3=NC2=O)ccc1OCCCOc1ccccc1C,-118*
NC(=O)c1c(NC(=O)c2ccccc2)sc2c1CCC2,-122*
Fc1cc(F)c2nc(N3CCCC3)sc2c1,-93*

# High-throughput results as filed in PubChem BioAssay.
